High-throughput results as filed in PubChem BioAssay.
The list is not random: actives were taken first. Their share in the collection is about 5.9%.
HSF1 inh: HSF1 inhibition; 300,000 compounds, 0.77% hits; activity change, negative = inhibition, % at 7.5 µM (by protocol); NIH3T3-HGL HSE-luciferase, MG132-induced, luminescence 8 h; hits give low values;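 active = more than half of replicate wells show activity change below -50%, luminescence cut by over half; inconclusive = some wells, but at most half, below -50%; inactive = no replicate well below -50%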;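 note: luciferase reports HSF-1 transcriptional activity via heat shock element; 0% = median of DMSO wells and -100% = zero luminescence signal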
HSF-1 act: increases HSF-1 driven luciferase reporter signal | NIH3T3-HGL HSF-1 luciferase reporter, MG132, 8 h; 100% = twice DMSO control signal | activation, % at 9 µM | 300,000 compounds, 1.7% hits;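 active = mean replicate activation of at least 50% with a set share of replicates each reaching 50%; inconclusive = only one of those two conditions met; inactive = mean below 50% and too few replicates reaching it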;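 note: 0% = median of the neutral control wells and 100% = twice that signal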
DAX1 inh: NR0B1 (DAX1) inhibition; AID 504766; 340,000 compounds, 0.99% hits; HEK293 Gal4-DAX1 luciferase reporter, luminescence; inhibition, % at 6.75 µM;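 active = inhibition above the mean over all tested compounds plus 3 SD, cut at about 4.2% in these data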;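 note: 0% = DAX1-transfected cells with DMSO and 100% = empty-vector control cells with DMSO; inhibition shows as a rise in luminescence from relieved DAX1 repression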
GAA850 FXN act: activators of GAA850 frataxin (FXN) promoter | activation, % at 6 µM | HEK293 lucGAA850 FXN promoter luciferase reporter, 24 h; percent of 10 µM SAHA response | 360,000 compounds, 0.56% hits;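 active = activation above the average of all compounds screened plus 3 SD, cutoff fixed separately per campaign, cut at about 7.5% in these data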;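 note: 0% = DMSO wells and 100% = 10 µM SAHA wells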
HSP90 refold inh: blocks HSP90-mediated luciferase refolding in reticulocyte lysate; Rabbit reticulocyte lysate, luciferase refolding luminescence, 3 h; inhibition, % at 5.6 µM; 290,000 compounds, 0.91% hits; AID 1789;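 active = inhibition above the screen-wide mean plus 3 SD, computed separately per campaign, cut at about 16% in these data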;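 note: 0% = DMSO wells and 100% = 60 µM geldanamycin wells; inhibitors lower the luminescence because luciferase stays unfolded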
AHR act: human AHR activation. P35869. AHR-responsive luciferase reporter cells, luminescence. activation, % at 5 µM. 320,000 compounds, 2.5% hits; in the data active = activation above about 47%;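 note: 0% = vehicle wells and 100% = reference agonist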
Target sequence (P35869 whole entry, looked up): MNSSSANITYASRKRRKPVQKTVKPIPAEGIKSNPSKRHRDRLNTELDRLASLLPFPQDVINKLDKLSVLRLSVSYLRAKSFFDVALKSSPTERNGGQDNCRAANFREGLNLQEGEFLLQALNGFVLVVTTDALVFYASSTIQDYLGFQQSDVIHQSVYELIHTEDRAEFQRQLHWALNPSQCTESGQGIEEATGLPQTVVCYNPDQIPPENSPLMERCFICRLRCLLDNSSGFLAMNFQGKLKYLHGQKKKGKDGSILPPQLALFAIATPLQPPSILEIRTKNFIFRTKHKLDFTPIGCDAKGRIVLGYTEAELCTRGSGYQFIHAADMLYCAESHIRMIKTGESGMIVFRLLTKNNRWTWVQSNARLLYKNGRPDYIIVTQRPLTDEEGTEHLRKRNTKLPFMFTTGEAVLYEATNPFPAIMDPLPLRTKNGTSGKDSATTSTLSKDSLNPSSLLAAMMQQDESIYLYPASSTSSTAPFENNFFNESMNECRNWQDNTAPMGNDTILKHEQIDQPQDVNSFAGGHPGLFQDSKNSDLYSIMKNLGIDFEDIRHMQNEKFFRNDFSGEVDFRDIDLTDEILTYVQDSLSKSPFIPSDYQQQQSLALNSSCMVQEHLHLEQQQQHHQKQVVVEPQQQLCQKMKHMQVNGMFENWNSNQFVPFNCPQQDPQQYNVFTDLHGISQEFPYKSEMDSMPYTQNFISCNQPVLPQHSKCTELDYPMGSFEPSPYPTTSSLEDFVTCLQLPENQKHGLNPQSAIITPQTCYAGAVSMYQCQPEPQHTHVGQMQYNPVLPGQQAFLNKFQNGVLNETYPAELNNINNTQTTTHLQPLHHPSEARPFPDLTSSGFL
Starred values were filed as active, the others as inactive; ? = inconclusive; / = no result given.

SMILES	HSF1 inh	HSF-1 act	DAX1 inh	GAA850 FXN act	HSP90 refold inh	AHR act
Cc1cc(C(=O)OCC(=O)NCc2ccccc2)c(C)o1	-3.7	1.9	-0.6	-0.4	-0.5	1.1
CC(C)C(=O)Nc1cccc(-c2cnc3ccccc3n2)c1	13.0	12.4	-0.1	4.9	5.9	-2.2
CCCN(CCC)S(=O)(=O)c1ccc(NC(=O)c2cc(C(=O)OC)cc([N+](=O)[O-])c2)cc1	-61.2*	-70.6	-0.1	2.6	0.0	0.8
Oc1ccc(C=NN=C2c3ccccc3-c3ccccc32)c(O)c1	/	/	-1.2	-1.3	/	/
C#CCOc1nc(Nc2cccc([N+](=O)[O-])c2)nc(OCC#C)n1	1.8	0.1	-0.5	1.4	2.7	52.3*
Cc1ncsc1CCSc1nc2ccccc2c(=O)n1C	-4.9	6.1	-0.8	6.0	2.4	96.0*
COc1ccc(NC(=O)N2CCCc3ccccc32)cc1OC	-1.7	10.8	0.7	1.1	-3.1	8.5
CCOc1cc(C(=O)Nc2cc(C)ccn2)cc(OCC)c1OCC	-5.3	3.3	-3.3	-5.2	0.4	17.0
COc1ccc(N2CC(C(=O)NC3CCCCC3)CC2=O)cc1 (stereo not given)	-8.7	-5.0	0.2	0.4	-2.5	-1.5
N#CCSc1ccsc1C(=O)Nc1ccc(F)cc1	5.5	16.5	0.4	3.5	0.4	49.9*
Cc1ccc(S(=O)(=O)Nc2cc3c(C(=O)Nc4ccccc4)c(C)oc3c3ccccc23)cc1	19.6	36.8	-1.3	-2.2	3.0	63.8*
Cc1ccccc1/C=C/c1nc2ccccc2c(=O)[nH]1	26.7	33.5	1.2	0.7	-1.4	70.2*
Cc1ccc(-c2cc(C(=O)Nc3nccs3)c3ccccc3n2)o1	0.1	18.3	-1.9	-0.8	-2.9	55.3*
COC(=O)c1ccc(CN2CCN(C3CCCC3)C(CCO)C2)cc1 (stereo not given)	-2.4	8.9	0.1	4.7	-0.5	27.9
NC1=NC(=Nc2ccc(Cl)cc2)c2ccccc21	13.4	33.2	-0.5	-0.5	-4.0	56.4*
CC(C)NC(=O)NC(=O)COC(=O)CCCSc1nc2ccccc2s1	-5.3	2.6	7.4*	1.5	5.6	2.0
O=C(CCl)Nc1sccc1C(=O)c1ccccc1	43.3	61.1*	2.2	-3.7	/	1.6
COc1ccc(Cl)cc1-c1nc(-c2ccc(Br)o2)no1	0.2	-0.9	0.2	1.0	1.3	31.3
CC(Oc1ccc(Cl)cc1Cl)c1nc(-c2ccccn2)no1 (stereo not given)	53.3	76.0*	1.5	5.5	-2.5	5.8
CC(C)C(C(=O)NCc1ccccc1)N(CC1CCCO1)C(=O)CNS(=O)(=O)c1ccccc1 (stereo not given)	35.6	82.7*	0.6	0.4	-5.2	-4.6
O=C(N/N=C/c1cccs1)c1cccc2cc[nH]c12	9.0	11.6	0.5	3.9	1.1	33.4
CCc1ccc(-c2nc(SCC(=O)c3c(N)n(C4CC4)c(=O)[nH]c3=O)n[nH]2)cc1	/	/	-0.8	2.6	/	5.8
O=C(COC(=O)c1ccc(F)cc1F)c1ccc[nH]1	/	/	-0.4	1.9	/	/
O=C(c1ccc(-c2ccc([N+](=O)[O-])cc2)o1)N1CCN(S(=O)(=O)c2cccs2)CC1	/	/	-0.9	-0.2	/	-1.7
Cc1nc2ccc(C(=O)N(C)Cc3ccccc3)cn2c1N(C)C(=O)CCc1ccccc1	/	/	/	2.5	/	/
SMILES	HSF1 inh	HSF-1 act	DAX1 inh	GAA850 FXN act	HSP90 refold inh	AHR act
COc1ccc(C2CC(c3ccc(F)cc3)n3nc(NC(=O)c4ccco4)nc3N2)cc1 (stereo not given)	-5.7	25.5	4.8*	-0.8	-3.8	2.2
COc1ccccc1C1N(c2cc(Cl)ccc2OC)C(=O)C2CCCN21 (stereo not given)	-2.1	-4.7	0.1	-0.3	0.3	4.0
CC1=C(C(N)=O)C(c2cccs2)n2nc(-c3cccc(C)c3)nc2N1 (stereo not given)	-0.8	-6.1	-1.2	1.8	-1.1	6.8
Cc1cc(NC(=O)c2ccc(Cn3cc([N+](=O)[O-])cn3)o2)no1	/	/	-1.1	-0.5	-0.3	/
O=C(Nc1nccs1)c1cc(-c2ccncc2)nc2ccccc12	-7.5	-15.9	-0.2	0.8	-8.8	55.6*
Cc1ccc2nc(SCC(=O)N3CCN(C(=O)c4ccco4)CC3)[nH]c2c1	-2.3	27.1	0.2	1.4	-1.9	67.9*
Cc1ccc2nc(SCC(=O)NCc3ccc(S(N)(=O)=O)cc3)[nH]c2c1	1.0	4.8	1.6	1.7	2.7	21.9
COc1ccccc1/C=C/C(=O)c1ccc(Cl)cc1	1.4	17.9	-1.2	2.5	3.1	91.3*
Cc1ccc(C2(C)NC(=O)N(CC(=O)N(Cc3ccccc3)C(C)(C)C)C2=O)cc1 (stereo not given)	4.5	7.6	0.9	-0.1	-0.9	1.4
Cc1ccc(C)c2c(N)c3c(nc12)CCCCC3 (tested in a mixture with another compound)	-3.6	2.0	-0.4	0.1	-2.5	47.2*
COc1ccccc1OCCCOc1ccc(C)cc1Br	35.5	56.6*	1.1	5.9	-4.3	39.9
CC(C)NCC(O)COCc1ccc(Cl)cc1 (stereo not given)	17.1	52.9*	0.7	-1.9	-0.1	-1.1
CCCN1C(=O)S/C(=C/c2ccc(N3CCOCC3)o2)C1=O	28.4	22.4	0.9	5.8	2.3	4.5
CC1(C(=O)NCc2cccs2)Cc2c(-c3cccc(C(F)(F)F)c3)ccnc2O1 (stereo not given)	/	/	/	-5.1	/	/
COc1ccc(Cc2nc3ccc(C(=O)NCC(C)(C)OC)cc3o2)cc1	19.5	29.3	4.6*	4.1	-7.1	14.0
c1ccc(CN2CCN(C(c3ccccc3)c3ccccc3)CC2)cc1	3.7	10.8	-1.7	-0.6	5.6	-1.1
Cc1cc(C)cc(OCC(O)Cn2nc(C)cc2C)c1 (stereo not given)	-5.1	1.5	0.3	0.8	-0.4	8.2
CCN(C[C@H]1N[C@@](CC)(C(=O)OC)[C@H]2C(=O)N(Cc3ccccc3)C(=O)[C@@H]12)C(=O)c1ccc(C(C)(C)C)cc1	/	/	-0.8	0.8	/	0.6
CCCSc1ccc2nc(NC(=O)OC)[nH]c2c1	-1.1	1.2	1.0	0.5	-1.4	53.7*
COc1ccc(Cl)cc1NC(=O)C(C)NC(c1ccccc1)c1ccccc1 (stereo not given)	0.3	4.6	-0.3	5.1	2.1	1.4
COc1ccc(CN(Cc2cc3cc(OC)c(OC)cc3[nH]c2=O)C(=O)NC2CCCCC2)cc1	/	/	2.5	-1.1	-1.2	-0.3
Cc1ccc(CCN2CCN=C2Nc2ccccc2)cc1	/	/	0.1	1.7	/	1.2
